In the library only some 2.2% were active in any assay of this set; here they are far more common.
APP transl inh: APP translation inhibition; SH-SY5Y APP 5'UTR-luciferase reporter, luminescence; inhibition, % at 2 µM; AID 1285; 190,000 tested, 0.82% active;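 active means inhibition above a set limit, derived from the sample mean plus 3 SD, cut at about 45% in these data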
KLF5 inh: inhibitors of KLF5 expression; DLD-1 KLF5 promoter-luciferase reporter, luminescence; inhibition, % at 5 µM; 290,000 tested, 0.23% active; AID 1700;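 active means inhibition above a per-plate limit of that plate's mean compound inhibition plus 3 SD, cut at about 60% in these data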;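 further: higher means less KLF5 promoter-driven luciferase light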
Ba/F3 V617F tox: lowers viability of Ba/F3 cells expressing EpoR and JAK2V617F; ATP luminescence; inhibition, % at 5.6 µM; 220,000 tested, 1.1% active;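 active means inhibition above the campaign mean plus 3 SD over all tested compounds, cut at about 24% in these data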;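 further: cytokine-independent growth of Ba/F3 cells driven by EpoR plus mutant JAK2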
aSyn UTR inh: MLPCN primary screen, SNCA 5' untranslated region; alpha-synuclein 5'UTR reporter, inhibitor activity; AID 1813; 300,000 tested, 0.82% active; inhibition, % (tested at 7.5 µM); in the data active means inhibition above about 60%;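 further: H4 neuroglioblastoma cells stably carrying SNCA 5'UTR luciferase fusion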
IEC-6 tox-1: IEC-6 cytotoxicity, counter-screen for KLF5 inhibitors; inhibition, % at 5 µM; luminescence viability; 290,000 tested, 0.78% active; in the data active means inhibition above about 22%
BaF3 tox: counter-screen for JAK2V617F inhibitors: parental Ba/F3 viability inhibitors; CellTiter-Glo ATP luminescence; inhibition, % at 5.6 µM; 220,000 tested, 1.1% active;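 active means inhibition above a per-campaign cutoff, the mean inhibition of all tested compounds plus 3 SD, cut at about 27% in these data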
KLF5 confirm: confirmation of KLF5 inhibitors. shares compounds with KLF5 inh. DLD-1 KLF5 promoter firefly luciferase reporter, luminescence. inhibition, % at 4 µM. 610 tested, 79% active. AID 1834;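 active means inhibition above a set limit taken from the earlier primary screen, cut at about 63% in these data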
IEC-6 tox-2: kills rat IEC-6 cells in KLF5 counter-screen | shares compounds with KLF5 inh | IEC-6 rat intestinal cells, viability luminescence | inhibition, % at 4 µM | 610 tested, 56% active; in the data active means inhibition above about 23%;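 further: cells exposed to compounds for 48 hours before viability read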
Hits are given with their value.

CC(SCc1ccccc1)C(=O)Nc1ccc(F)cc1 (centres undefined) was read as APP transl inh inactive, KLF5 inh inactive, Ba/F3 V617F tox inactive, aSyn UTR inh inactive, IEC-6 tox-1 inactive and BaF3 tox inactive.
Screening CCOc1cccc(/C=N/NC(=O)c2ccc3c(c2)OCCO3)c1O returned KLF5 inh 65.0, aSyn UTR inh inactive, IEC-6 tox-1 inactive, KLF5 confirm 93.4 and IEC-6 tox-2 inactive.
O=C(CN1C(=O)c2ccccc2S1(=O)=O)c1ccc(Cl)cc1Cl was read as KLF5 inh 83.7, aSyn UTR inh 77.7, IEC-6 tox-1 inactive, KLF5 confirm 83.3 and IEC-6 tox-2 inactive.
`Cc1ccc(S(=O)(=O)Nc2ccc(Cl)cn2)cc1C` gave KLF5 inh inactive, aSyn UTR inh inactive and IEC-6 tox-1 inactive.
For Cc1nn(-c2ccccc2)c(C)c1/C=N/NC(=O)c1cc(-c2cccs2)[nH]n1 the results were APP transl inh 92.7, KLF5 inh 82.3, Ba/F3 V617F tox 71.0, aSyn UTR inh inactive, IEC-6 tox-1 71.7, BaF3 tox 73.5, KLF5 confirm 77.4 and IEC-6 tox-2 68.6.
Screening CCc1ccc(NC(=O)CSC2=C(C#N)C(c3ccco3)C3=C(CCCC3=O)N2)cc1 (centres undefined) returned APP transl inh inactive, KLF5 inh inactive, Ba/F3 V617F tox inactive, aSyn UTR inh inactive, IEC-6 tox-1 inactive and BaF3 tox inactive.
For CCN(CC)CCn1nc2c3c(cccc3c1=O)-c1ccccc1-2 the results were APP transl inh 68, KLF5 inh 72, Ba/F3 V617F tox 102, aSyn UTR inh inactive, IEC-6 tox-1 87, BaF3 tox 100, KLF5 confirm inactive and IEC-6 tox-2 75.
`Nc1ccc(-c2nc3ccc(C(=O)O)cc3s2)cc1` gave APP transl inh 67.3, KLF5 inh 108.7, Ba/F3 V617F tox inactive, aSyn UTR inh 95.4, IEC-6 tox-1 inactive, BaF3 tox inactive, KLF5 confirm 105.1 and IEC-6 tox-2 inactive.
For O=C1NCCN/C1=C\C(=O)c1ccc(Br)cc1 the results were KLF5 inh inactive, Ba/F3 V617F tox inactive, aSyn UTR inh inactive, IEC-6 tox-1 inactive and BaF3 tox inactive.
Screening Cc1nn(C(C)(C)C)c(C)c1/C=N/OC(=O)Nc1ccc(Cl)cc1 returned KLF5 inh 97.6, Ba/F3 V617F tox inactive, aSyn UTR inh 94.2, IEC-6 tox-1 inactive, BaF3 tox inactive, KLF5 confirm 105.4 and IEC-6 tox-2 inactive.
`Cc1cc(C)nc(S/C=C/C(=O)c2ccc(F)cc2)n1` gave KLF5 inh inactive, Ba/F3 V617F tox inactive, aSyn UTR inh inactive, IEC-6 tox-1 inactive and BaF3 tox inactive.
`CC(=O)CSc1ccc(-c2nc3cc(C)c(C)cc3[nH]2)cn1` gave APP transl inh inactive, KLF5 inh 64.1, Ba/F3 V617F tox inactive, aSyn UTR inh 120.6, IEC-6 tox-1 inactive, BaF3 tox inactive, KLF5 confirm 72.7 and IEC-6 tox-2 inactive.
CC(=O)c1ccc(NC(=S)N(CCCN(C)C)Cc2ccccc2)cc1 was read as KLF5 inh inactive, Ba/F3 V617F tox inactive, aSyn UTR inh inactive, IEC-6 tox-1 inactive and BaF3 tox inactive.
Screening CC(C)(C)c1ccc(-c2noc(CCC(=O)Nc3cccnc3)n2)cc1 returned KLF5 inh 78, aSyn UTR inh 77, IEC-6 tox-1 inactive, KLF5 confirm 87 and IEC-6 tox-2 inactive.
Screening COc1cc([C@@H]2c3cc4c(cc3[C@H](O)[C@H]3COC(=O)[C@H]23)OCO4)cc(OC)c1OC returned APP transl inh 94.4, KLF5 inh 83.7, Ba/F3 V617F tox 96.8, aSyn UTR inh 94.6, BaF3 tox 93.0 and KLF5 confirm 92.3.
Screening Cc1nn2c(NCCN3CCOCC3)c3c(nc2c1-c1ccccc1)CCCC3 returned KLF5 inh inactive, Ba/F3 V617F tox inactive, aSyn UTR inh inactive, IEC-6 tox-1 inactive and BaF3 tox inactive.
`O=C(CN1C(=O)c2ccccc2S1(=O)=O)c1ccc2c(c1)OCCCO2` gave KLF5 inh 101.1, Ba/F3 V617F tox inactive, aSyn UTR inh 114.4, IEC-6 tox-1 inactive, BaF3 tox inactive, KLF5 confirm 108.5 and IEC-6 tox-2 inactive.
`CCC1S/C(=C(\C#N)C(=O)NCc2ccco2)N(c2ccc(Br)cc2)C1=O` (centres undefined) gave KLF5 inh inactive, Ba/F3 V617F tox inactive, aSyn UTR inh inactive, IEC-6 tox-1 inactive and BaF3 tox inactive.
COc1cc(C(=O)Nc2cc(C)ccn2)ccc1OCC(=O)N1CCOCC1 was read as KLF5 inh inactive, aSyn UTR inh inactive and IEC-6 tox-1 inactive.
CCCS(=O)(=O)c1cnc(C2COc3ccccc3O2)nc1N (centres undefined) was read as KLF5 inh 98.3, aSyn UTR inh 67.8, IEC-6 tox-1 inactive, KLF5 confirm 78.4 and IEC-6 tox-2 inactive.
Screening O=c1[nH]c(=O)n([C@H]2C[C@H](O)[C@@H](CO)O2)cc1F returned APP transl inh 69.0, KLF5 inh 62.3, Ba/F3 V617F tox 99.5, aSyn UTR inh 80.2, IEC-6 tox-1 93.8, BaF3 tox 97.5, KLF5 confirm inactive and IEC-6 tox-2 87.2.
COc1ccc(/C=N/NC(=O)CCn2c3ccccc3c3ccccc32)cc1O was read as APP transl inh 87, KLF5 inh 74, Ba/F3 V617F tox 78, aSyn UTR inh inactive, IEC-6 tox-1 inactive, BaF3 tox 71, KLF5 confirm 79 and IEC-6 tox-2 inactive.
Oc1ccc(/C=C/c2ccc3ccccc3n2)cc1 was read as APP transl inh inactive, KLF5 inh 78, Ba/F3 V617F tox 68, aSyn UTR inh 90, IEC-6 tox-1 26, BaF3 tox 39, KLF5 confirm inactive and IEC-6 tox-2 inactive.
`O=C(COc1ccccc1-c1ccccc1)N/N=C/c1ccncc1` gave APP transl inh inactive, KLF5 inh inactive, Ba/F3 V617F tox inactive, aSyn UTR inh inactive, IEC-6 tox-1 inactive and BaF3 tox inactive.
For C=CCn1cc(CN2CCC(C(=O)Nc3cccc(-c4cccc(Cl)c4)c3)CC2)c(C)n1 the results were KLF5 inh inactive, aSyn UTR inh inactive and IEC-6 tox-1 inactive.
`N#Cc1c(N)nc(Sc2ccc(Cl)cc2)c(C#N)c1-c1ccccc1Cl` gave KLF5 inh inactive, Ba/F3 V617F tox inactive, aSyn UTR inh inactive, IEC-6 tox-1 inactive and BaF3 tox inactive.
Screening COC(=O)c1nn(-c2ccc3c(c2)CCN3C(C)=O)cc1O returned APP transl inh inactive, KLF5 inh 75.0, Ba/F3 V617F tox inactive, aSyn UTR inh 90.6, IEC-6 tox-1 inactive, BaF3 tox inactive, KLF5 confirm 78.3 and IEC-6 tox-2 inactive.
Oc1cccc2ccc(Nc3ccccn3)nc12 was read as APP transl inh 79.7, KLF5 inh 104.8, Ba/F3 V617F tox 97.5, aSyn UTR inh 98.4, IEC-6 tox-1 inactive, BaF3 tox 75.6, KLF5 confirm 102.5 and IEC-6 tox-2 inactive.
Screening O=C(CN1C(=O)c2ccccc2S1(=O)=O)c1ccc2c(c1)OCCO2 returned KLF5 inh 90.8, Ba/F3 V617F tox inactive, aSyn UTR inh 111.2, IEC-6 tox-1 inactive, BaF3 tox inactive, KLF5 confirm 96.9 and IEC-6 tox-2 inactive.
Screening CC(C)(C)c1ccc(-c2noc(CCC(N)=O)n2)cc1 returned APP transl inh 72, KLF5 inh 86, Ba/F3 V617F tox inactive, aSyn UTR inh 91, IEC-6 tox-1 inactive, BaF3 tox inactive, KLF5 confirm 85 and IEC-6 tox-2 inactive.

From PubChem
